Sampled rows, rich in hits. Any-hit rate of the full collection: about 21%.
DRD3 antagonist: D3 dopamine receptor (human) antagonism; P35462; D3R cells, DiscoveRx beta-arrestin luminescence, antagonist mode; stronger effect = lower value; max response, negative = inhibition, %; 360,000 compounds, 2.5% hits; in the data active = max response below about -50%; inconclusive = no clear call, values can overlap the other calls; note: % is set by controls: 0 for no effect and ±100 for the full control effect
Target sequence (P35462 whole entry, looked up): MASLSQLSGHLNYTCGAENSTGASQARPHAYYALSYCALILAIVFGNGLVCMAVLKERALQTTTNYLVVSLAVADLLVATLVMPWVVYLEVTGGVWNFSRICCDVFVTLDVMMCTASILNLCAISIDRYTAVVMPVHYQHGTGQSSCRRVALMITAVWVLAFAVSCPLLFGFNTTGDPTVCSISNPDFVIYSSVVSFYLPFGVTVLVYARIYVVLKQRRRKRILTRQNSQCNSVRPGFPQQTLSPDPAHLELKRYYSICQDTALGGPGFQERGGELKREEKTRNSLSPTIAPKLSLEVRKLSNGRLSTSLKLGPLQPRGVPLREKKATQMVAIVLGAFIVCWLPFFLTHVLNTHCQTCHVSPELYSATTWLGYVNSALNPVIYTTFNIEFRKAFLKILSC
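Cells plated overnight at 1500 cells/well, then exposed to library compounds with dopamine controls for 90 minutes at 37 degrees C. DiscoveRx reagent added for 30–60 minutes at room temperature; luminescence read, quantitative HTS format.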
DRD3 agonist: activates the human D3 dopamine receptor. P35462. D3R DiscoveRx beta-arrestin cells, luminescence, 90 min. max activation, %. 410,000 compounds, 0.58% hits; in the data active = max activation above about 30%; note: 0% is about no effect
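Cells at 1500/well, incubated overnight, then treated with pinned compounds (dopamine as control) for 90 min at 37 degrees C. DiscoveRx reagent added for 30 - 60 minutes at room temperature; luminescence read.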
IL-1B inflam inh: blocks inflammasome-driven IL-1 beta release; activity change, % at 57.5 µM; 360,000 compounds, 4.7% hits; THP-1 LPS/ATP IL-1B secretion, AlphaLISA, 16 h; stronger effect = lower value; in the data active = activity change below about -50%; inconclusive = mostly about -30% to -49%; note: % is set by controls: 0 for no effect and ±100 for the full control effect
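Secreted IL-1B measured by AlphaLISA bead assay after 16 h compound exposure of THP-1 cells; compounds (final up to 57.5 uM) added 1 h before LPS (250 ng/mL) and ATP (1.25 mM) stimulation; lower signal means less secretion.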
ClpP mod: qHTS Assay for Activators of ClpP | 340,000 compounds, 1.9% hits | purified B. subtilis ClpP, FRET peptide cleavage, 20 min | Potency, µM (series often up to 57.5 µM), inactives show top-dose activity change, negative = active | AID 651965, 2013 | ATP-dependent Clp protease proteolytic subunit (Bacillus subtilis (strain 168)), P80244; active = well fitted falling curve with a large enough effect; inconclusive = small, poorly fitted or top-dose-only effect; inactive = no such curve, though single readings can be large or run the other way; note: potency is the fitted concentration of half-maximal effect; the source files actives as falling curves though it sought activators and does not explain the sign; nearly all actives have a fitted effect of over 65% in size
Target sequence (P80244 whole entry, looked up): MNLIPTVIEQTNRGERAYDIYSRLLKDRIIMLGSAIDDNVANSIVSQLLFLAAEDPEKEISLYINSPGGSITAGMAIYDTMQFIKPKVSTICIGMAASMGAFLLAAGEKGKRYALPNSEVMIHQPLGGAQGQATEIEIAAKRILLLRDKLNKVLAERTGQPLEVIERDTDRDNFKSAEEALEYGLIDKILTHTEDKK
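FRET quenching reversal measured ClpP activation: 10 microg/mL B. subtilis ClpP at pH 8 with the FRET-FV decapeptide, read at 430 nm after 320 nm excitation. The 20-min minus 0-min signal was scaled between DMSO/no-enzyme wells and ADEP (5.8 microM final).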
DT40 TDP1 CPT: growth inhibition of DT40 Tdp1-/-;hTDP1 cells with camptothecin (screen for TDP1 inhibitors) | chicken DT40 Tdp1-/-;hTDP1 cells + 20 nM CPT, ATP luminescence, 48 h | Potency, µM (series often up to 46.2 µM), inactives show top-dose activity change, negative = growth inhibition, usual class: inhibitors | 420,000 compounds, 12% hits; note: potency is the fitted concentration of half-maximal effect; % is set by controls: 0 for no effect and ±100 for the full control effect; nearly all actives have a fitted effect of over 55% in size
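Chicken DT40 Tdp1-/- cells stably complemented with human TDP1 were seeded at 400 cells/well in medium containing 20 nM camptothecin, exposed to pin-transferred compounds, and grown at 37 °C for at least 48 hr. Viability was read as ATP luminescence.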
TDP1 cell noCPT: qHTS for Inhibitors of human tyrosyl-DNA phosphodiesterase 1 (TDP1): qHTS in cells in absence of CPT; Potency, µM (top dose mostly 46.2 µM), without a hit: at the highest dose activity change, negative = growth inhibition, hits mostly inhibitors; 420,000 compounds, 15% hits; DT40 Tdp1-/- hTDP1 cells, no CPT, ATP luminescence, 48 h; note: potency is the fitted concentration of half-maximal effect; % is set by controls: 0 for no effect and ±100 for the full control effect; nearly all actives have a fitted effect of over 55% in size
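Readout: luminescence from CellTiter-Glo after 30 min in the dark at RT. Cells: DT40 Tdp1-/- with stable hTDP1, 400/well. Exposure: compounds alone, ≥48 hr, 37 °C.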
* hit, by the source's call; [ ] = remark or other dose. Unless noted, calls come from the whole dose curve; as a rule, active = well fitted inhibition curve with a large enough effect; inconclusive = small, poorly fitted or top-dose-only effect; inactive = flat fitted curve, though single readings scatter.

For CCOC(=O)c1cccc(NC(=O)CCc2c(C)nc3c4cccnc4nn3c2C)c1 the results were DRD3 agonist -17.4, ClpP mod 3.8%, DT40 TDP1 CPT inconclusive and TDP1 cell noCPT -27.1%.
Screening Cc1nc(C)c(-c2csc(Nc3cccc(O)c3)n2)s1 returned DRD3 antagonist 0.2, DRD3 agonist -1.6, IL-1B inflam inh inconclusive, DT40 TDP1 CPT inconclusive and TDP1 cell noCPT 23.1µM*.
For CCn1c(/C=C/c2ccc(O)cc2)nc2ccccc2c1=O the results were DRD3 antagonist -1.2, DRD3 agonist 6.5, IL-1B inflam inh -95.6*, ClpP mod -1.9%, DT40 TDP1 CPT inconclusive and TDP1 cell noCPT 25.9µM*.
Screening O=C(/C=C/c1ccccc1)NCCO returned DRD3 agonist -16.1, DT40 TDP1 CPT inconclusive and TDP1 cell noCPT inconclusive.
Screening COc1cc2c(cc1OC)C(C)N(C(=O)c1cccc([N+](=O)[O-])c1)CC2 (configuration not stated) returned DRD3 antagonist 3.2, DRD3 agonist 4.8, IL-1B inflam inh -52.9*, DT40 TDP1 CPT inconclusive and TDP1 cell noCPT inconclusive.
Cc1cc(NC(=O)Nc2nnc(N(C)Cc3ccccc3)s2)ccc1Br was read as DRD3 agonist -8.8, ClpP mod -0.7%, DT40 TDP1 CPT inconclusive and TDP1 cell noCPT inconclusive.
CCc1nc2ccc(C(=O)N(C)CCCN(C)C)cn2c1N(C)CCCc1ccccc1 was read as DRD3 antagonist -17.2, DRD3 agonist -9.9, IL-1B inflam inh -11.9, ClpP mod 0.3%, DT40 TDP1 CPT inconclusive and TDP1 cell noCPT inconclusive.
O=C(Nc1cc(Cl)cc2c1-c1ccc(Cl)cc1C2O)C(Cl)Cl (configuration not stated) was read as DRD3 antagonist -1.8, DRD3 agonist 3.4, IL-1B inflam inh -60.6*, ClpP mod -6.6%, DT40 TDP1 CPT 23.1µM* and TDP1 cell noCPT inconclusive.
O=C(C1=C[C@@H](c2ccc(Br)cc2)C[C@@H](OCc2ccc(CO)cc2)O1)N1CCN(Cc2ccccc2)CC1 was read as DRD3 antagonist inconclusive, DRD3 agonist -14.0, IL-1B inflam inh inconclusive, ClpP mod -2.7%, DT40 TDP1 CPT inconclusive and TDP1 cell noCPT 23.1µM*.
For COc1ccccc1/C=C/C(=O)Nc1cccc(S(=O)(=O)NC2=NCCCCC2)c1 the results were DRD3 antagonist 1.9, DRD3 agonist 12.8, IL-1B inflam inh -57.1*, DT40 TDP1 CPT inconclusive and TDP1 cell noCPT inconclusive.
CCCCC(=O)N(C)c1c(C)nc2ccc(C(=O)N(C)Cc3ccco3)cn12 was read as DRD3 antagonist -24.8, DRD3 agonist -12.1, IL-1B inflam inh 26.3, ClpP mod -2.9%, DT40 TDP1 CPT -19.5% and TDP1 cell noCPT -17.7%.
For O=C(Nc1nnc(-c2ccccn2)o1)c1ccc(Br)cc1 the results were DRD3 antagonist 3.9, DRD3 agonist 1.9, IL-1B inflam inh 20.9, ClpP mod 0.4%, DT40 TDP1 CPT inconclusive and TDP1 cell noCPT 18.4µM*.
For Brc1cccc(C2Nc3cccc4cccc(c34)N2)c1 the results were DRD3 antagonist -12.5, DRD3 agonist -6.7, IL-1B inflam inh 2.0, DT40 TDP1 CPT inconclusive and TDP1 cell noCPT -18.5%.
For CC(C)c1nnc(SCC(=O)NC2CCCCC2)n1C the results were DRD3 antagonist 11.6, DRD3 agonist 4.5, IL-1B inflam inh 6.6, DT40 TDP1 CPT 14.1% and TDP1 cell noCPT 10.8%.
`CC(=O)N(CCC(Cc1ccccc1)c1ccc2c(c1)OCO2)Cc1ccc(Cl)cc1` (configuration not stated) gave DRD3 antagonist inconclusive, DRD3 agonist 0.0, IL-1B inflam inh inconclusive, ClpP mod -4.1%, DT40 TDP1 CPT inconclusive and TDP1 cell noCPT 16.4µM*.
CCc1ccc(-n2c(N3CCN(c4ccc(F)cc4)CC3)nc3ccccc3c2=O)cc1 was read as DRD3 agonist 5.6, ClpP mod inconclusive, DT40 TDP1 CPT 23.1µM* and TDP1 cell noCPT 11.6µM*.
For CCOC(=O)N1CCC(NC(=S)Nc2ccc3nc(N4CCN(CC)CC4)cc(C)c3c2)CC1 the results were DRD3 antagonist -15.4, DRD3 agonist -8.8, IL-1B inflam inh -1.4, ClpP mod -19.4%, DT40 TDP1 CPT inconclusive and TDP1 cell noCPT inconclusive.
For COc1ccc(N2C(=O)[C@@H]3C[C@H]2CN3Cc2cccn2-c2ccc(Cl)cn2)c(C)c1 the results were DT40 TDP1 CPT -0.8%[9.04 µM] and TDP1 cell noCPT inconclusive.
`COc1ccc(Cn2c(=O)[nH]c3cc(C(=O)Nc4ccc(N5CCN(C)CC5)cc4)ccc32)cc1` gave DRD3 antagonist 12.5, DRD3 agonist 1.7, IL-1B inflam inh -58.9*, ClpP mod -3.3%, DT40 TDP1 CPT inconclusive and TDP1 cell noCPT inconclusive.
`COc1ccc(/C=N/NS(=O)(=O)c2ccccc2)cc1OS(=O)(=O)c1ccc(C)cc1` gave DRD3 antagonist -6.1, DRD3 agonist 1.3, IL-1B inflam inh 21.2, ClpP mod 1.7%, DT40 TDP1 CPT inconclusive and TDP1 cell noCPT 18.4µM*.
CCCN1Cc2cccc(C(=O)Nc3ccc(-c4nc5ccccc5[nH]4)cc3)c2C1=O was read as DRD3 antagonist -1.6, DRD3 agonist -3.9, IL-1B inflam inh -9.9, ClpP mod inconclusive, DT40 TDP1 CPT inconclusive and TDP1 cell noCPT 18.4µM*.
For O=C(NCc1ccc(F)cc1)C1(S(=O)(=O)c2ccc(Cl)cc2)CC1 the results were DRD3 antagonist 1.5, DRD3 agonist 1.8, IL-1B inflam inh 3.6, DT40 TDP1 CPT -5.5% and TDP1 cell noCPT -22.4%.
For Cc1ccc(NC(=O)CCCN2C(=O)COc3ccc(C)cc32)c(C)c1 the results were DRD3 agonist -8.3, ClpP mod 0.4%, DT40 TDP1 CPT inconclusive and TDP1 cell noCPT 11.6µM*.
COCCCNC(=O)CCn1c(=O)c2ccccc2n(CC(=O)Nc2cc(Cl)ccc2OC)c1=O was read as DRD3 agonist -8.5, ClpP mod -1.6%, DT40 TDP1 CPT -10.0% and TDP1 cell noCPT -27.1%.

Screens deposited in PubChem BioAssay by National Center for Advancing Translational Sciences (NCATS).
